Assay results from PubChem BioAssay (NCATS).
Records with an inconclusive call do not appear. Activity calls are given as the source filed them. The call rests on the fitted dose curve; in most records, active means well fitted curve in the direction sought with a large enough effect; inconclusive means small, poorly fitted or top-dose-only effect, or another doubt; inactive means no such curve, though single readings can be large; an effect the other way counts as inactive or inconclusive.

What was measured:
[1] = qHTS of pediatric cancer cell lines to identify multiple opportunities for drug repurposing: Primary screen for SK-N-MC cells (AID 1347093);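 on activity change, negative = cytotoxic: series mostly up to about 46 µM; plate controls were DMSO neutral control for no effect and bortezomib for full effect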
Method in brief: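 Metabolically active cells were quantified by ATP-dependent luminescence (CellTiter-Glo, 15 min at room temperature) following 48 h treatment. Cells had been plated at 500-1,000 per well and settled for 5 h beforehand.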

[2] = qHTS of pediatric cancer cell lines to identify multiple opportunities for drug repurposing: Primary screen for BT-37 cells (AID 1347094);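 on activity change, negative = cytotoxic: series mostly up to about 57 µM; plate controls were DMSO for no effect and bortezomib for full effect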
Method in brief: (§1)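 Following a 5-hour attachment period, cells at 500-1,000/well received compounds and were cultured for 48 hours. CellTiter-Glo was added and luminescence read to estimate viable, metabolically active cells.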

[3] = qHTS of pediatric cancer cell lines to identify multiple opportunities for drug repurposing: Primary screen for NB-EBc1 cells (AID 1347095);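 on activity change, negative = cytotoxic: plate controls were DMSO neutral control for no effect and bortezomib for full effect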
Method in brief: as §1

[4] = qHTS of pediatric cancer cell lines to identify multiple opportunities for drug repurposing: Primary screen for U-2 OS cells (AID 1347096); further: nearly all actives have a fitted effect of over 50% in size;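 on activity change, negative = cytotoxic: plate controls were DMSO wells for no effect and bortezomib positive control wells for full effect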
Method in brief: (§2)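 Cells (500-1,000/well) rested 5 h, then received compounds for 48 h; metabolically active cells were measured by CellTiter-Glo luminescence. Final concentrations spanned up to 46 µM (MIPE, 11-point) or 0.59 nM-46 µM (NPC, 8-point) in primary screens, 11-point in follow-ups.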

[5] = qHTS of pediatric cancer cell lines to identify multiple opportunities for drug repurposing: Primary screen for Saos-2 cells (AID 1347097); further: nearly all actives have a fitted effect of over 40% in size; on activity change, negative = cytotoxic: on the % scale 0 is the no-effect control and ±100 the full control effect
Method in brief: as §1

[6] = qHTS of pediatric cancer cell lines to identify multiple opportunities for drug repurposing: Primary screen for SK-N-SH cells (AID 1347098); further: nearly all actives have a fitted effect of over 65% in size;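 on activity change, negative = cytotoxic: DMSO served as neutral control and bortezomib at 2.3 µM as positive control; on the % scale 0 is the no-effect control and ±100 the full control effect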
Method in brief: as §2

[7] = qHTS of pediatric cancer cell lines to identify multiple opportunities for drug repurposing: Primary screen for NB1643 cells (AID 1347099); further: nearly all actives have a fitted effect of over 50% in size;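 on activity change, negative = cytotoxic: plate controls were DMSO neutral control for no effect and bortezomib positive control for full effect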
Method in brief: as §1

[8] = qHTS of pediatric cancer cell lines to identify multiple opportunities for drug repurposing: Primary screen for LAN-5 cells (AID 1347100);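 on activity change, negative = cytotoxic: plate controls were DMSO neutral control for no effect and bortezomib positive control for full effect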
Method in brief: as §2

[9] = qHTS of pediatric cancer cell lines to identify multiple opportunities for drug repurposing: Primary screen for BT-12 cells (AID 1347101); further: nearly all actives have a fitted effect of over 25% in size;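 on activity change, negative = cytotoxic: plate controls were DMSO for no effect and bortezomib positive control for full effect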
Method in brief: as §2

[10] = qHTS of pediatric cancer cell lines to identify multiple opportunities for drug repurposing: Primary screen for Rh18 cells (AID 1347102); further: nearly all actives have a fitted effect of over 65% in size; on activity change, negative = cytotoxic: on the % scale 0 is the no-effect control and ±100 the full control effect
Method in brief: as §2
Potency means the concentration at half of the fitted maximal effect.

Cc1ccc(/C(=C\CN2CCCC2)c2ccccn2)cc1
inactive: Potency [1] | Potency [2] | Potency [3] | Potency [4] | Potency [5] | Potency [6] | Potency [7] | Potency [8] | Potency [9] | Potency [10]

CN1CCN(CC(=O)N2c3ccccc3C(=O)Nc3cccnc32)CC1
inactive: activity change, negative = cytotoxic [1] -2.23% [at 4.84 µM] | activity change, negative = cytotoxic [2] 11.8% [at 6.03 µM] | activity change, negative = cytotoxic [3] 16.9% [at 4.84 µM] | activity change, negative = cytotoxic [4] 4.1% [at 4.84 µM] | activity change, negative = cytotoxic [5] -2.29% [at 4.84 µM] | activity change, negative = cytotoxic [6] 4.46% [at 6 µM] | activity change, negative = cytotoxic [7] 9.59% [at 4.84 µM] | activity change, negative = cytotoxic [8] 10.3% [at 4.84 µM] | activity change, negative = cytotoxic [9] 5.59% [at 6.03 µM] | activity change, negative = cytotoxic [10] 9.39% [at 4.84 µM]

Cc1nnc(SCC2=C(C(=O)O)N3C(=O)[C@@H](NC(=O)Cn4cnnn4)[C@H]3SC2)s1
inactive: Potency [1] | Potency [2] | Potency [3] | Potency [4] | Potency [5] | Potency [6] | Potency [7] | Potency [8] | Potency [9] | Potency [10]

CC(=O)[C@@]1(O)CC[C@H]2[C@@H]3CCC4=CC(=O)CC[C@]4(C)[C@H]3CC[C@@]21C
inactive: Potency [1] | Potency [2] | Potency [3] | Potency [4] | Potency [5] | Potency [6] | Potency [7] | Potency [8] | Potency [10]

CCCN(CCC)C(=O)C(CCC(=O)O)NC(=O)c1ccccc1 (stereo not given)
inactive: Potency [1] | Potency [2] | Potency [3] | Potency [4] | Potency [5] | Potency [6] | Potency [7] | Potency [8] | Potency [9] | Potency [10]

CC(C(=O)O)c1ccc(CC2CCCC2=O)cc1 (stereo not given)
inactive: Potency [1] | Potency [2] | Potency [3] | Potency [4] | Potency [5] | Potency [6] | Potency [7] | Potency [8] | Potency [9] | Potency [10]

FC(F)(F)c1ccccc1-n1ccnc1
inactive: Potency [1] | Potency [2] | Potency [3] | Potency [4] | Potency [5] | Potency [7] | Potency [8] | Potency [9] | Potency [10]

CC(C)(C)NCC(O)c1cc(O)cc(O)c1 (stereo not given)
inactive: Potency [1] | Potency [2] | Potency [3] | Potency [4] | Potency [5] | Potency [6] | Potency [7] | Potency [8] | Potency [9] | Potency [10]

O=c1[nH]c(=O)n([C@H]2C[C@H](O)[C@@H](CO)O2)cc1Br
inactive: Potency [1] | Potency [2] | Potency [3] | Potency [4] | Potency [5] | Potency [6] | Potency [7] | Potency [8] | Potency [9] | Potency [10]

CCCOc1ccccc1-c1nc2n[nH]nc2c(=O)[nH]1
inactive: Potency [1] | Potency [2] | Potency [3] | Potency [4] | Potency [5] | Potency [6] | Potency [7] | Potency [8] | Potency [9] | Potency [10]

C[n+]1cc2c3c(ccc2c2ccc4cc5c(cc4c21)OCO5)OCO3
active: Potency [1] 1300 nM | Potency [2] 2130 nM | Potency [3] 1030 nM | Potency [4] 2910 nM | Potency [5] 4110 nM | Potency [6] 1500 nM | Potency [7] 1160 nM | Potency [8] 1160 nM | Potency [9] 1690 nM | Potency [10] 2060 nM

CCn1ccnc1CC1COc2ccccc2O1 (stereo not given)
inactive: Potency [1] | Potency [2] | Potency [3] | Potency [4] | Potency [5] | Potency [6] | Potency [7] | Potency [8] | Potency [9] | Potency [10]

CC(=O)OCC1=C(C(=O)O)N2C(=O)[C@@H](NC(=O)Cc3cccs3)[C@H]2SC1
inactive: Potency [1] | Potency [2] | Potency [3] | Potency [4] | Potency [5] | Potency [6] | Potency [7] | Potency [8] | Potency [9] | Potency [10]

CCCNC(C)C(=O)Nc1ccccc1C (stereo not given)
inactive: Potency [1] | Potency [2] | Potency [3] | Potency [4] | Potency [5] | Potency [6] | Potency [7] | Potency [8] | Potency [10]

C[N+](C)(C)CCOC(N)=O
inactive: Potency [1] | Potency [2] | Potency [3] | Potency [4] | Potency [5] | Potency [6] | Potency [7] | Potency [8] | Potency [9] | Potency [10]

NC(=Nc1ccccc1)Nc1ccccc1
inactive: Potency [1] | Potency [2] | Potency [3] | Potency [4] | Potency [5] | Potency [6] | Potency [7] | Potency [8] | Potency [9] | Potency [10]

Cc1ccc(=O)n(-c2ccccc2)c1
inactive: Potency [1] | Potency [2] | Potency [3] | Potency [4] | Potency [5] | Potency [6] | Potency [7] | Potency [8] | Potency [9] | Potency [10]

CC(C)[N+](C)(CCOC(=O)C1c2ccccc2Oc2ccccc21)C(C)C
inactive: Potency [1] | Potency [2] | Potency [3] | Potency [4] | Potency [5] | Potency [6] | Potency [7] | Potency [8] | Potency [10]

CN(C)[C@@H]1C(=O)C(C(N)=O)=C(O)[C@@]2(O)C(=O)C3=C(O)c4c(O)ccc(Cl)c4[C@@H](O)[C@H]3C[C@@H]12
inactive: Potency [1] | Potency [2] | Potency [3] | Potency [4] | Potency [5] | Potency [6] | Potency [7] | Potency [8] | Potency [10]

CCN1CCc2nc(N)oc2CC1
inactive: Potency [1] | Potency [2] | Potency [3] | Potency [4] | Potency [5] | Potency [6] | Potency [7] | Potency [8] | Potency [9] | Potency [10]

CCN(CC)CCNC(=O)c1cc(S(C)(=O)=O)ccc1OC
inactive: Potency [1] | Potency [2] | Potency [3] | Potency [4] | Potency [5] | Potency [6] | Potency [7] | Potency [8] | Potency [9] | Potency [10]

CNCCC(Oc1ccccc1OC)c1ccccc1 (stereo not given)
inactive: Potency [1] | Potency [2] | Potency [3] | Potency [4] | Potency [5] | Potency [6] | Potency [7] | Potency [8] | Potency [9] | Potency [10]
